Experimental findings from ChEMBL document CHEMBL3433997, “St. Jude Leishmania screening dataset” (2016) are described below.

Holding throughout (type): functional
The target of assay [1] is Solute carrier family 2, facilitated glucose transporter member 1 (Homo sapiens) (UniProt P11166). The assay can be described thus: ST_JUDE_LEISH: Cytotoxicity at 2uM final concentration against transgenic Leishmania Mexicana promastigotes LmGLUT1 that are glucose transport deficient and complemented with the human glucose transporter GLUT1. Activity is measured by DNA content using SYBR green in vitro.

Assay [2] concerns the target Hexose transporter 1 (Plasmodium falciparum) (UniProt O97467). The assay can be described thus: ST_JUDE_LEISH: Cytotoxicity at 2uM final concentration against transgenic Leishmania Mexicana promastigotes LmPfHT that are glucose transport deficient and complemented with the Plasmodium falciparum hexose transporter. Activity is measured by DNA content using SYBR green in vitro.

Assay [3] deals with Glucose transporter (Leishmania mexicana) (UniProt O61059). The assay can be described thus: ST_JUDE_LEISH: Cytotoxicity at 2uM final concentration against transgenic Leishmania Mexicana promastigotes LmGT2 that are glucose transport deficient and complemented with the L. Mexicana glucose transporter 2. Activity is measured by DNA content using SYBR green in vitro.

Sequence of Solute carrier family 2, facilitated glucose transporter member 1 (Homo sapiens) (P11166 whole entry): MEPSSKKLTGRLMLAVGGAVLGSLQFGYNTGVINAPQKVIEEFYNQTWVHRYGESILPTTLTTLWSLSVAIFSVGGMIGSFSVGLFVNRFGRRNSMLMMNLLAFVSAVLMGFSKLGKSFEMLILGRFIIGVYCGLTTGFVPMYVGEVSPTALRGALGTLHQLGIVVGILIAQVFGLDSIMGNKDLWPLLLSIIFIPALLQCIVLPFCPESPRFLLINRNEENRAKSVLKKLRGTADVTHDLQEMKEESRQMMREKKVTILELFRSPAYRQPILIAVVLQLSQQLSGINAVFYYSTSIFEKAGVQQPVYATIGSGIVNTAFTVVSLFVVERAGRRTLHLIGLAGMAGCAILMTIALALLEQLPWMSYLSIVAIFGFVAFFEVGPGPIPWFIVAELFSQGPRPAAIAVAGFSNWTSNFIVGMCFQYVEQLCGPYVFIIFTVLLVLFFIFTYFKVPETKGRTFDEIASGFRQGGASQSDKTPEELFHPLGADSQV

For `COc1ccc(Oc2cnc(N)nc2N)c(C(C)C)c1`, the inhibition (in general, the relative decrease from the control value, in per cent) in assay [1] stood at 4.31%; in assay [2], 5.88%; in assay [3], 2.01%.
The matching figures for `CC(C)c1ccc(OCC(O)CN(CCN2CCOCC2)C(=O)Nc2ccc(Br)cc2)cc1` (stereo not drawn): 7.44%, 5.63% and 9.58%.
The matching figures for `Cc1cc(N[C@@H](Cc2ccccc2)C(=O)NCCc2ccccc2)nc(NCC2CCCCC2)n1`: 2.97%, 3.86% and 1.29%.
For the compound `CC(=O)c1cccc(S(=O)(=O)NCCCNc2nc3cc(C)cc(C)c3cc2C#N)c1`, the figures for the inhibition in assay [1], in assay [2] and in assay [3] were -0.68%, 1.78% and -1.77%, respectively.
The matching figures for `O=C(/C=C/c1ccc(Cl)c(Cl)c1)NCCCCCN1CCC(NC(=O)Nc2cccc(Cl)c2Cl)CC1`: -2.33%, -0.39% and 6%.
Regarding `CCc1cc2c(cc1OCCN(C)C)N(C(=O)Nc1ccc(-c3ccncc3)c(Cl)c1)CC2`, the inhibition in assay [1] came out at 6.82%; in assay [2], 6.4%; in assay [3], 3.08%.
The matching figures for `CC(C)CCNc1nc2ccccc2nc1Nc1cccc(C(F)(F)F)c1`: 2.21%, 3.55% and 2.32%.
Turning to `CN1CCCC(CN2CCN(Cc3cccc(-c4csc(-c5nc6ccccc6[nH]5)c4)c3)CC2)C1` (stereo not drawn), the inhibition turned out to be 3.41% in assay [1], 1.68% in assay [2] and 1.91% in assay [3].
For `c1cc(CNCCc2ccncc2)cc(-c2cccc(-c3nc4ccccc4[nH]3)c2)c1` the same measures were 13.1%, 12.2% and 10%.
Consider `CNCCNCc1cccc(-c2cccc(-c3nc4cccc(C)c4[nH]3)c2)c1`, for which the values for the inhibition in assay [1], in assay [2] and in assay [3] were 0.8%, 2.47% and 0.35%, respectively.
For `CC(C)N(CCOc1ccc2c(c1)N(C(=O)Nc1cc(Br)cc(C(F)(F)F)c1)CC2)C(C)C` the same measures were 3.92%, 2.23% and 1.38%.
The matching figures for `CC(C)CCN1C(=O)C(NC(=O)Oc2ccccc2)C(=O)N(CC23CC4CC(CC(C4)C2)C3)c2ccccc21` (stereo not drawn): -1.21%, -2.53% and -2.02%.
As to `COc1ccc2nccc([C@@H](O)CN3CCC(NC(=O)[C@@H]4Cc5ccccc5CN4C(=O)OC(C)(C)C)CC3)c2c1`, the figures for the inhibition in assay [1], in assay [2] and in assay [3] were 8.19%, 6.18% and 3.12%, respectively.
For `N#Cc1ccc(N/C(=N\c2ccccc2Cl)NC2CCN(Cc3ccccc3)CC2)c(O)c1` the same measures were 2.09%, 2.49% and 0.29%.
The matching figures for `CN1CCC(C(=O)N(Cc2ccc(-c3ccc(CNCCc4ccccc4)cn3)cc2)Cc2cccc(F)c2)CC1`: 3.52%, 0.98% and 4.08%.
The matching figures for `Cc1cccc2nc(-c3ccc(-c4ccc(NC(=O)Nc5ccc(F)c(F)c5F)cc4)s3)[nH]c12`: 1.26%, 0.06% and 0.31%.
As to `COc1cc(-c2nc(-c3ccncc3)c(-c3ccc4c(c3)CCC4=NO)[nH]2)ccc1OCCN1CCN(C)CC1`, the values for the inhibition in assay [1], in assay [2] and in assay [3] were 6.6%, 6.49% and 5.31%, respectively.
For `CN(C)CCN1CCN(Cc2cccc(-c3csc(-c4nc5ccccc5[nH]4)c3)c2)CC1` the same measures were 0.51%, 2.44% and 2.16%.
The matching figures for `COc1cc(OC)c(NC(=O)Nc2ccnc3ccccc23)cc1Cl`: 9.23%, 8.9% and 5.83%.
For `COc1ccc(NC(=O)c2ccc(OCCCCCCCOc3ccc(C(=O)Nc4ccc(OC)c(N5CCN(C)CC5)c4)cc3)cc2)cc1N1CCN(C)CC1` the same measures were 0.98%, 0.63% and 1.11%.
Take `CC1(C)NC(N)=NC(=N)N1OCCOc1cccc(C(F)(F)F)c1`: the inhibition in assay [1] came to 1.04%; in assay [2], 0.2%; in assay [3] it was 2.45%.
For `CN(C)Cc1cccc(-c2cc3c(-c4cnn(C)c4)c(Cl)cnc3[nH]2)c1` the same measures were 95.7%, 95% and 94.2%.
For `Cc1cc(N2CCCC2)nc(Nc2ccc(NC(=O)c3ccco3)cc2)n1` the same measures were 0.47%, 3.07% and -0.1%.
For `Cc1cccc2nc(-c3cccc(-c4ccc(CNCc5ccc(S(C)(=O)=O)cc5)cc4)c3)[nH]c12` the same measures were 11.9%, 6.88% and 7.97%.
In the case of `Cc1ccc2nc(N(CCCn3ccnc3)C(=O)C=Cc3cccs3)sc2c1`, the results for the inhibition in assay [1], in assay [2] and in assay [3] were 0.75%, 1.84% and -2.73%, respectively.
The matching figures for `NC1=NC(c2ccccc2)(c2ccccc2)C(=O)N1Cc1ccc(-c2cccnc2)cc1`: 2.71%, 1.53% and 0.52%.
As for `CCCC1N=C(N)N=C(N)N1c1cccc([N+](=O)[O-])c1` (stereo not drawn), the inhibition in assay [1] was 1.33%; in assay [2] it was -0.09%; in assay [3], 0.75%.
As to `O=C(Nc1ccc2c(c1)CCN2C1CCN(Cc2ccc(F)cc2Cl)C1)c1ccco1` (stereo not drawn), the inhibition in assay [1] turned out to be 1.66%; in assay [2], 0.61%; in assay [3], 2.25%.
For `Cc1noc(C)c1C(=O)N1CCc2cc3nccc(N4CCN5CCC[C@H]5C4)c3cc21` the same measures were 0.08%, 1.27% and -0.53%.
For `Cc1ccccc1Nc1nc(NCc2ccccc2)nc2ccccc12` the same measures were 14.9%, 10.9% and 5.77%.
As for `CN(Cc1cccc(C#N)c1)C1CCN(c2cc(NC(=O)c3cccc(F)c3)ccn2)CC1`, the inhibition turned out to be 3.81% in assay [1], 5.32% in assay [2] and 4.33% in assay [3].
Regarding `CS(=O)(=O)Nc1ccc2[nH]cc(C3CCN(CC4CCC(NC(=O)/C=C/c5ccc(Cl)c(Cl)c5)CC4)CC3)c2n1` (stereo not drawn), the inhibition was 3.3% in assay [1], 1.84% in assay [2] and 0.21% in assay [3].
The matching figures for `O=C(Nc1ccc(F)cc1F)NC1CCN(CCCCCNC(=O)C2CC2c2ccc(Cl)c(Cl)c2)CC1` (stereo not drawn): 0.37%, 2.99% and 3.47%.
The matching figures for `CC(C)(C)c1cc(Cl)cc(C(=O)Nc2cc([N+](=O)[O-])ccc2Cl)c1O`: 5.8%, 4.84% and 4.28%.
Take `c1ccc(COc2ccccc2COc2ccccc2-c2ccc3cccnc3n2)cc1`: the inhibition is 0.28% in assay [1], -0.32% in assay [2] and 5.87% in assay [3].
The matching figures for `Cc1nnc2c(NC(=O)NC3CCCC3)cc3ccc(-c4cccc(CN5CCN(C)CC5)c4)cc3n12`: 6.21%, 6.49% and 5.53%.
